Data as given in ChEMBL document CHEMBL1961873, “Compounds: GSK PKIS; Assays: Nanosyn kinase panel” (2012).

Experiments:
[1] = target: High affinity nerve growth factor receptor (Homo sapiens) (UniProt P04629); conditions: at 1 µM;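 also: each value is the mean percent inhibition of TRKA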
[2] = target: BDNF/NT-3 growth factors receptor (Homo sapiens) (UniProt Q16620); conditions: at 0.1 µM
[3] = target: BDNF/NT-3 growth factors receptor (Homo sapiens) (UniProt Q16620); conditions: at 1 µM
[4] = target: NT-3 growth factor receptor (Homo sapiens) (UniProt Q16288); conditions: at 0.1 µM
[5] = target: NT-3 growth factor receptor (Homo sapiens) (UniProt Q16288); conditions: at 1 µM
[6] = target: T1, Tyrosine-protein kinase TXK (Homo sapiens) (UniProt P42681); conditions: at 0.1 µM
T1 sequence (whole entry): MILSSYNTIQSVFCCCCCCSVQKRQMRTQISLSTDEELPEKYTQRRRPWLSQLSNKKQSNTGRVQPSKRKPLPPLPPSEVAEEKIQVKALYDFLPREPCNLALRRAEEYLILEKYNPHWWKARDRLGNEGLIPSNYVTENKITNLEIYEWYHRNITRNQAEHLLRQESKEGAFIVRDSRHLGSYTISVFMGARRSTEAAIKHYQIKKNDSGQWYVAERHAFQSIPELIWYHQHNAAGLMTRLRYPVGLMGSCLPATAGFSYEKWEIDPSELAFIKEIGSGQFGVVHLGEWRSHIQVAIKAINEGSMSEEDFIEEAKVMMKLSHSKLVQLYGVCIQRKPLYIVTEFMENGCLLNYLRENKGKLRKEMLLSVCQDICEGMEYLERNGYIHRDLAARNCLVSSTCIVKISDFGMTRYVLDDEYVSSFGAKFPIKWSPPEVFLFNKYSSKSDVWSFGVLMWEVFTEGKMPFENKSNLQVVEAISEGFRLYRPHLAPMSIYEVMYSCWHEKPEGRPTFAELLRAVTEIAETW

[7] = target: T1, Tyrosine-protein kinase TXK (Homo sapiens); conditions: at 1 µM
[8] = target: Non-receptor tyrosine-protein kinase TYK2 (Homo sapiens) (UniProt P29597); conditions: at 0.1 µM;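 also: each value is a mean of the inhibition readings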
[9] = target: T2, Dual specificity protein kinase TTK (Homo sapiens) (UniProt P33981); conditions: at 1 µM;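 also: reported figures are mean TTK inhibition at 1 µM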
T2 sequence (whole entry): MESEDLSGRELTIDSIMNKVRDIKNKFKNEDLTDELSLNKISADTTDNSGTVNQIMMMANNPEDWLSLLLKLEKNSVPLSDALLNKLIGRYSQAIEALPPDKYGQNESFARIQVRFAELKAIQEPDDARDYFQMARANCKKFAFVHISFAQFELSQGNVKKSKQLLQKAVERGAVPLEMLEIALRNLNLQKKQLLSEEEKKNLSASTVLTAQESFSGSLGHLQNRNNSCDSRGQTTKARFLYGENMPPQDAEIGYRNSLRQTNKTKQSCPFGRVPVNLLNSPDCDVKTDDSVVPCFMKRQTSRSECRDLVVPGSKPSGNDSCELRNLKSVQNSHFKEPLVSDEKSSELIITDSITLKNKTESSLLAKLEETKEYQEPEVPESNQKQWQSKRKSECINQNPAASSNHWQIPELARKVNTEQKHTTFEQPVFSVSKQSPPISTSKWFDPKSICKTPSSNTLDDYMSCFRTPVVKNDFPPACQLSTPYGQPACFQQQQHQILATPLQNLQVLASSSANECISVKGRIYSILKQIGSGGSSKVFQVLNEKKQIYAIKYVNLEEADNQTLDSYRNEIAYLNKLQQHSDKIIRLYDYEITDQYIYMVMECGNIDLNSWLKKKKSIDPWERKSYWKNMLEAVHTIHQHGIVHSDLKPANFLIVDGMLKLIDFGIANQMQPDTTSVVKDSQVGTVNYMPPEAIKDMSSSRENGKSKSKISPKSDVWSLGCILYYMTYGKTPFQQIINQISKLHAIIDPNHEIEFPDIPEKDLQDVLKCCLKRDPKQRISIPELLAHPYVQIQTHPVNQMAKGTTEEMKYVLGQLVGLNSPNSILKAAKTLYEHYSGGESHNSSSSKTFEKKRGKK

[10] = target: T3, Aurora kinase A (Homo sapiens) (UniProt O14965); conditions: at 0.1 µM;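 also: each reported value is a mean percent inhibition of Aurora-A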
T3 sequence (whole entry): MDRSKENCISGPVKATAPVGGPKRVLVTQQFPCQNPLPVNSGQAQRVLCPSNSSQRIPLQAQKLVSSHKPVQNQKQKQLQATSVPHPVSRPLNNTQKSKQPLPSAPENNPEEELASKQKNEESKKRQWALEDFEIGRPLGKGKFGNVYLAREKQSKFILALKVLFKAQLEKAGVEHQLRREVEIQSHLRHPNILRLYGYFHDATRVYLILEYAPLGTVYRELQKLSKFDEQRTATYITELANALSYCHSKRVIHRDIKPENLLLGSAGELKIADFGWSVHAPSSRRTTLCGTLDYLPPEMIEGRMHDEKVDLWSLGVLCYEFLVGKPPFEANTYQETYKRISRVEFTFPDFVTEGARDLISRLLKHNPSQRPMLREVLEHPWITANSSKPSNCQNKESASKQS

High affinity nerve growth factor receptor (Homo sapiens), sequence (P04629 33-796 limits assumed): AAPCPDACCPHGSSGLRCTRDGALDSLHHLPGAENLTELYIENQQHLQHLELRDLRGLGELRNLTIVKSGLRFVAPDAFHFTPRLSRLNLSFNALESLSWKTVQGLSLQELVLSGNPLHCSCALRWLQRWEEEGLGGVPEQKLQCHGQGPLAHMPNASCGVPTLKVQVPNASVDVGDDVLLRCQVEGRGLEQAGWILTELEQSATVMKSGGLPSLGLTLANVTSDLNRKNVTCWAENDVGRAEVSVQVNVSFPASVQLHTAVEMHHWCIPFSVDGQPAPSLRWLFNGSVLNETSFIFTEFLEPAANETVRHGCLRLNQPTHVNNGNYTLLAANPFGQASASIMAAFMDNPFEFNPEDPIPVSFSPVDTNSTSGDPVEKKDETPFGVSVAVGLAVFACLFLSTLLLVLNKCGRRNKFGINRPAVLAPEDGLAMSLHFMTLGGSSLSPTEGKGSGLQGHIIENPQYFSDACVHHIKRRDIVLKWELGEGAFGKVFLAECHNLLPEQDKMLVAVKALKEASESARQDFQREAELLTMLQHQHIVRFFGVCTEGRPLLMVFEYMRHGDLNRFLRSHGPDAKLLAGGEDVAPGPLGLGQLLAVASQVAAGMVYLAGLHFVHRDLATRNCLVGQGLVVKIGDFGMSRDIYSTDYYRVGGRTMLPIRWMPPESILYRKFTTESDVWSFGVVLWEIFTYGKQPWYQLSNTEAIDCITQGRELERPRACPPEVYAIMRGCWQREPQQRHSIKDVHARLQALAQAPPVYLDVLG
BDNF/NT-3 growth factors receptor (Homo sapiens), sequence (Q16620 32-822 limits assumed): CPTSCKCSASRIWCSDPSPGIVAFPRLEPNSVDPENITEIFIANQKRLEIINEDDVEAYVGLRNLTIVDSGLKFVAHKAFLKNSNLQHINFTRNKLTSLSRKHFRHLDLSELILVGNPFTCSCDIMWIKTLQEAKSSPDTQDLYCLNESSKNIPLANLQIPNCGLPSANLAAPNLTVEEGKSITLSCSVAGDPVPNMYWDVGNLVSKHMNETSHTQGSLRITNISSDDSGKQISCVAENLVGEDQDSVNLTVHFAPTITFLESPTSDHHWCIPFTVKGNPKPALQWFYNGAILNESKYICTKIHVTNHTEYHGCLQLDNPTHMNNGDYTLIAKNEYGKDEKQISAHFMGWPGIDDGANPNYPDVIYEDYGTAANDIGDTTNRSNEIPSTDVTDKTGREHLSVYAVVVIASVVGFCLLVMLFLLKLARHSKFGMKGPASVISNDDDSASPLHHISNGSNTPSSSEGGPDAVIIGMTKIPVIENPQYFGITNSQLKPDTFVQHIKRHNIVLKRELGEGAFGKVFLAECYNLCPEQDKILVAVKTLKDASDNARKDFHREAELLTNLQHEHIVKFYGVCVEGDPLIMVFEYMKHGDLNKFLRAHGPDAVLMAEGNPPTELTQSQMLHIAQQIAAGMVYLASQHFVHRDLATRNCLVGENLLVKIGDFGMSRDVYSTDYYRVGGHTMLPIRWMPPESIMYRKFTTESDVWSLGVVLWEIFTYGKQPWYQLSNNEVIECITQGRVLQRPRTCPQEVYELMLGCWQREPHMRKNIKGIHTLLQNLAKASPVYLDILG
Non-receptor tyrosine-protein kinase TYK2 (Homo sapiens), sequence (P29597 whole entry): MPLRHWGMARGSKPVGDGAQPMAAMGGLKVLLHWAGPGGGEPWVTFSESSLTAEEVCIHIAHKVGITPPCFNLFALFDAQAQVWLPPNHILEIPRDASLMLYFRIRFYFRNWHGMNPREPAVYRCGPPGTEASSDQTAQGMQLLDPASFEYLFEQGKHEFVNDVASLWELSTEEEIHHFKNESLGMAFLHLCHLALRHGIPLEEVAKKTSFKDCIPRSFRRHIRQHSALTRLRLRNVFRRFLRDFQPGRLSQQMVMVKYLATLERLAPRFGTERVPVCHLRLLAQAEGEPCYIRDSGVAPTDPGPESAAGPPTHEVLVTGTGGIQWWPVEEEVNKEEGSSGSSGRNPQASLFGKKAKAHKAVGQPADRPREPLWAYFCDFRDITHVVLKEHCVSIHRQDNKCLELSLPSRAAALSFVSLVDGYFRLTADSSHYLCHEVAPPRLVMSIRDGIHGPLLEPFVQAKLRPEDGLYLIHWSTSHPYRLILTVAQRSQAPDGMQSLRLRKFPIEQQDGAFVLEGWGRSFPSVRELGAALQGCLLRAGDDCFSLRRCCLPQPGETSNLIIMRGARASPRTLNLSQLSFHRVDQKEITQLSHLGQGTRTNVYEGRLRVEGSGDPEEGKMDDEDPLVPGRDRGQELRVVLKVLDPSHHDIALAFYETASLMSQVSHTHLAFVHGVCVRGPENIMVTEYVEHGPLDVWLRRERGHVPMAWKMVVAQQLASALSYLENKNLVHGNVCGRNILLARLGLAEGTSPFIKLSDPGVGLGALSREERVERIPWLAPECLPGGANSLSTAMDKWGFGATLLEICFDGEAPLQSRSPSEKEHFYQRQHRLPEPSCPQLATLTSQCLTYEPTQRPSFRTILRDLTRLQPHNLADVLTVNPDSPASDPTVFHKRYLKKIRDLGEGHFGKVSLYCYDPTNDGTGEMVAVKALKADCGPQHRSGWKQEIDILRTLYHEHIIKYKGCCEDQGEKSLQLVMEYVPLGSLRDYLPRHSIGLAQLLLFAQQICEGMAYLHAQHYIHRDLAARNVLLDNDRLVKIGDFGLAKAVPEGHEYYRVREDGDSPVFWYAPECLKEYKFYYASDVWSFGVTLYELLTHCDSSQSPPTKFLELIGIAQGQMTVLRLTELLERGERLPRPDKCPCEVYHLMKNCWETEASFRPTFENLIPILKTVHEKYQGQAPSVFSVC
NT-3 growth factor receptor (Homo sapiens), sequence (Q16288 32-839 limits assumed): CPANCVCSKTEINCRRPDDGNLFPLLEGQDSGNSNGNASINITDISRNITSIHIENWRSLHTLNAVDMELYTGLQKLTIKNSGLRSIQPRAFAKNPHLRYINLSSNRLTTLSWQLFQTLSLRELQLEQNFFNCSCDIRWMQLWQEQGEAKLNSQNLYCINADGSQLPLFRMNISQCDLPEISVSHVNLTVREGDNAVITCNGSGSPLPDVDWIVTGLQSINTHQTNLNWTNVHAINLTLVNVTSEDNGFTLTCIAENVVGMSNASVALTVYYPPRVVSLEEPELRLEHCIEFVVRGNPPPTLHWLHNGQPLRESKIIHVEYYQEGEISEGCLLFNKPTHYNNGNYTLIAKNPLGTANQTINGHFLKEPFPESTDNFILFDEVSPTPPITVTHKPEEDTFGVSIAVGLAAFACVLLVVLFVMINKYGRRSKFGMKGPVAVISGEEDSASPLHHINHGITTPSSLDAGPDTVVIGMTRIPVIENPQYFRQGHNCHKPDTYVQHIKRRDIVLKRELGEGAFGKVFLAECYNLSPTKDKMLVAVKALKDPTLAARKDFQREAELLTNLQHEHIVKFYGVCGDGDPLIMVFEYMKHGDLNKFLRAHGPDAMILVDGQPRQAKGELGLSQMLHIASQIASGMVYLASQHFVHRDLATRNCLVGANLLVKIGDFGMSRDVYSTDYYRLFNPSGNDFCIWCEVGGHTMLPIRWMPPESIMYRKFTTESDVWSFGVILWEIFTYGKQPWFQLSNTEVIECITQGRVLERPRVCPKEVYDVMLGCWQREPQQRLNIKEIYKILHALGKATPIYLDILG

| Compound | inhibition [1] [%] | inhibition [2] [%] | inhibition [3] [%] | inhibition [4] [%] | inhibition [5] [%] | inhibition [6] [%] | inhibition [7] [%] | inhibition [8] [%] | inhibition [9] [%] | inhibition [10] [%] |
| --- | --- | --- | --- | --- | --- | --- | --- | --- | --- | --- |
| CCc1cccc(CC)c1/C=C/c1cncc(C(=O)NC)c1 | 1.65 | 1.04 | 3.79 | 1.36 | 3.49 | 3.65 | 8.4 | -7.46 | -0.69 | 2.26 |
| CNC(=O)c1cncc(/C=C/c2c(C)cccc2C)c1 | 0.47 | 0.05 | 0.22 | 0.47 | 1.16 | 5.71 | 35.6 | -0.15 | 5.33 | -1.77 |
| FC(F)(F)c1cccc(Nc2nccc(-c3cnn4nc(-c5ccccc5)ccc34)n2)c1 | -0.33 | 0.37 | 3.54 | -0.78 | 3.9 | -1.01 | 5.95 | -2.57 | 6.07 | 0.08 |
| NC(=O)c1ccc(Oc2nccc(-c3c(-c4ccc(F)cc4)ncn3C3CCNCC3)n2)cc1 | 5.13 | 4.3 | 5.18 | 3.1 | 4.93 | 8.98 | 6.85 | -1.79 | 12.5 | 3.58 |
| CCc1nccc2c1nc(-c1nonc1N)n2CC |  | 3.6 | -1.57 | 0.15 | -0.85 | 3.63 | 7.06 | 1.46 | 2.94 | 2.35 |
| CCc1ccc(Oc2nccc(-c3c(-c4ccc(F)cc4)ncn3C3CCNCC3)n2)cc1 | 3.03 | 1.6 | 2.36 | 1.82 | 3.29 | 6.85 | 4.56 | 1.68 | 4.86 | 3.7 |
| Clc1ccc(CNc2nccc(-c3cnn4ncccc34)n2)cc1 | 1.03 | 0.46 | 1.45 | 0.37 | 2.98 | 2.07 | 6.82 | -1.15 | 10.5 | 0.34 |
| CN(C)CCOc1ccc(-c2cc(-c3ccc4c(c3)CCC4=NO)c(-c3ccncc3)o2)cc1 | -2.77 | -0.06 | 1.62 | 0.94 | -0.98 | 0.73 | 3.15 | 0.89 | 1.15 | 0.13 |
| COc1cccc(/C=N/Nc2ncnc3c2cnn3-c2cccc(OC)c2)c1 | 4.58 | 2.99 | 5.56 | 1.57 | 2.15 | 3.48 | 2.61 | -3.27 | 9.42 | 2.87 |
| N#Cc1ccc(Oc2nccc(-c3c(-c4ccc(F)cc4)ncn3C3CCNCC3)n2)cc1 | 0.26 | 2.91 | 4.54 | 2.17 | 3.17 | -0.35 | 1.69 | -3.12 | 8.89 | 3.21 |
| NC(=O)c1cc(-c2ccc(F)cc2)cc(-c2ccncc2)c1N | -0.4 | 3.69 | 3.15 | 3.87 | 2.92 | 3.85 | 12.4 | -2.58 | 11.4 | 3.42 |
| NCc1ccc(-n2c(-c3nonc3N)nc3cnccc32)cc1 | 2.81 | 3.11 | 1.99 | 3.14 | 2.31 | 1.78 | 3.57 | -7.21 | 10.1 | 3.62 |
| Cc1nnc(-c2ccc(C)c(-c3ccc(C(=O)NCc4ccc(Cl)cc4)cc3)c2)o1 | 3.12 | 3.47 | 1.5 | 2.79 | 1.36 | -0.45 | -1.48 | -6.26 | -0.17 | -1.43 |
| Fc1ccc(-c2c(-c3ccncc3)nc3n2CCS3)cc1 | -0.43 | 1.79 | -0.01 | 3.54 | 1.8 | -1.56 | 0.44 | -0.68 | 4.17 | -2.71 |
| NS(=O)(=O)c1ccc(Nc2cc(-c3ccc(O)c(F)c3)n[nH]2)cc1 | 36.2 | 6.06 | 36.7 | 10.5 | 47.7 | -1.15 | -0.33 | 0.21 | 10 | -2.14 |
| Fc1ccc(-c2ncn(CCCN3CCOCC3)c2-c2ccncc2)cc1 | -2.74 | -0.51 | -1.43 | -0.42 | -2.77 | 1.42 | 2 | 1.6 | 5.54 | -0.48 |
| CS(=O)(=O)CCNCc1ccc(-c2ccc3ncnc(Nc4ccc(OCc5ccccc5)c(Br)c4)c3c2)o1 | 0.51 | 3 | 4.04 | 2 | 1.45 | -5.68 | 2.31 | -5.11 | 10.2 | -1.23 |
